According to PubChem BioAssay (EPA / NIEHS):
Several values for one entry are separate records, joined by “and”; a condition that tells them apart may be missing. Equal entries are not always repeated. Some structures have more than one record in an assay (separate samples or runs), and their calls can disagree. Activity calls are given as the source filed them. Rule for the calls: active = hit-call score of the fitted dose curve at least 0.9, where 1 is the maximum; inactive = score below 0.9.

Experiments:
[1] = target: CCAAT/enhancer-binding protein beta (Homo sapiens) (UniProt P17676); assay: ATG_C_EBP_CIS: Attagene CIS-FACTORIAL HepG2 Assay for human CCAAT/Enhancer Binding Protein (C/EBP) beta (AID 2282927); settings: HepG2 Attagene cis-factorial transcription factor reporter; actives raise or lower the signal
Outline: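 Endogenous C/EBPb-driven reporter transcripts measured in transfected human HepG2 cells at 24 h via RT-PCR and capillary electrophoresis of labelled fragments. Activity fitted in both directions relative to DMSO baseline.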

[2] = ATG_CMV_CIS: Attagene CIS-FACTORIAL HepG2 Assay for human CMV (Internal Marker) (AID 2282928); settings: HepG2 CMV promoter reporter, transcription factor profiling; actives raise or lower the signal;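 note: endpoint acts as a background internal control marker rather than a target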
Outline: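 Cell system: HepG2, transiently transfected multiple reporter units under cis promoters. Exposure: 24 h. Detection: RT-PCR, FAM labeling, HpaI digestion, capillary electrophoresis. Analysis: bidirectional, DMSO baseline.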

[3] = ATG_DR4_LXR_CIS: Attagene CIS-FACTORIAL HepG2 Assay for human Liver X Receptor (LXR), DR4 submotif (AID 2282929); settings: HepG2 Attagene DR4 cis-reporter, mRNA transcription; actives raise or lower the signal
Outline: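 Endogenous factor activity at a DR4 cis-element is read as reporter mRNA in transiently transfected HepG2 cells. Exposure lasts 24 h; transcripts are amplified, fluorescently labelled and sized by capillary electrophoresis, with DMSO as baseline.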

[4] = target: Aryl hydrocarbon receptor (Homo sapiens) (UniProt P35869); assay: ATG_Ahr_CIS: Attagene CIS-FACTORIAL HepG2 Assay for human Aryl Hydrocarbon Receptor (Ahr) (AID 2282930); settings: HepG2 AhR cis-factorial reporter transcription; actives raise or lower the signal
Outline: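 Reporter mRNA levels, quantified by RT-PCR and fluorescent capillary electrophoresis, reflect endogenous AhR transcriptional activity in HepG2 cells carrying transfected cis-promoter reporter constructs. Readout at 24 h post-dose; gain or loss fitted against DMSO baseline.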

[5] = ATG_AP_1_CIS: Attagene CIS-FACTORIAL HepG2 Assay for human Activator Protein 1 (AP-1) (AID 2282931); settings: HepG2 Attagene cis-factorial AP-1 reporter mRNA; actives raise or lower the signal
Outline: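 Fluorescence of labelled PCR fragments separated by capillary electrophoresis gives reporter mRNA levels. HepG2 with transfected cis-regulated reporter units, 24 h exposure; DMSO serves as baseline for bidirectional curve fits.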

[6] = ATG_AP_2_CIS: Attagene CIS-FACTORIAL HepG2 Assay for human Activator Protein 2 (AP-2) (AID 2282932); settings: HepG2 AP-2 cis-reporter, Attagene transcription factor profiling; actives raise or lower the signal
Outline: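 HepG2, transient MRTU transfection, cis-regulated reporters; 24 h compound exposure; RNA isolated, RT-PCR, 6-FAM labelling, HpaI digest, CE fluorescence. DMSO = negative control/baseline, bidirectional fit.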

[7] = ATG_BRE_CIS: Attagene CIS-FACTORIAL HepG2 Assay for human Bone Morphogenetic Protein (BMP) Response Element (BRE) (AID 2282933); settings: HepG2 BMP response element reporter, Attagene transcription factor profiling; actives raise or lower the signal
Outline: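 Endogenous transcription factor activity read in transiently transfected HepG2 cells after 24 h chemical exposure. Bidirectional curve fitting against DMSO; readout is reporter transcript level by RT-PCR with capillary electrophoresis of labelled products.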

[8] = target: Retinoic acid receptor alpha (Homo sapiens) (UniProt P10276); assay: ATG_DR5_RAR_CIS: Attagene CIS-FACTORIAL HepG2 Assay for human Retinoic Acid Receptor Alpha (RARE), DR5 submotif (AID 2282934); settings: HepG2 Attagene cis-factorial RARE DR5 reporter, mRNA; actives raise or lower the signal
Outline: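 Reporter transcripts from a DR5-regulated unit, measured via RT-PCR plus capillary electrophoresis, reflect endogenous RAR activity in transiently transfected human HepG2 liver cells. Exposure lasted 24 h; gain or loss of signal scored against DMSO.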

[9] = target: Transcription factor E2F1 (Homo sapiens) (UniProt Q01094); assay: ATG_E2F_CIS: Attagene CIS-FACTORIAL HepG2 Assay for human E2F Transcription Factor 1 (AID 2282935); settings: HepG2 Attagene cis-reporter, E2F reporter RNA transcripts; actives raise or lower the signal
Outline: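 Cis-element reporter mRNA induction in transiently transfected HepG2, 24 h exposure. Activity fitted in both directions relative to DMSO negative control.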

[10] = ATG_E_Box_CIS: Attagene CIS-FACTORIAL HepG2 Assay for human Enhancer Box (E-box) (AID 2282936); settings: HepG2 E-box cis-reporter transcription, actives raise or lower the signal
Outline: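 Cells: HepG2 (human liver), transient MRTU transfection. Exposure 24 h. RNA → oligo(dT) RT → PCR → 6-FAM label → HpaI → CE. Activity fitted both directions relative to DMSO.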

[11] = ATG_M_61_CIS: Attagene CIS-FACTORIAL HepG2 Assay for M61 Transcription Factor (Internal Marker) (AID 2282937); settings: HepG2 Attagene CIS-FACTORIAL M61 internal marker reporter; actives raise or lower the signal
Outline: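 This endpoint serves as an internal background control within a multiplexed HepG2 cis-reporter panel. Cells are exposed for 24 h; reporter mRNA is amplified, fluorescently labelled and sized by capillary electrophoresis, with DMSO as negative control.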

[12] = ATG_EGR_CIS: Attagene CIS-FACTORIAL HepG2 Assay for human Early Growth Response 1 (EGR1) (AID 2282938); settings: HepG2 Attagene CIS-FACTORIAL EGR reporter mRNA; actives raise or lower the signal
Outline: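 HepG2, transient MRTU transfection (cis promoters), 24 h compound. RNA → RT (oligo-dT) → PCR → 6-FAM labelling → HpaI cut → CE fluorescence. Bidirectional fit, DMSO baseline.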

[13] = ATG_M_19_CIS: Attagene CIS-FACTORIAL HepG2 Assay for M19 Transcription Factor (Internal Marker) (AID 2282939); settings: HepG2 Attagene CIS-FACTORIAL M19 internal marker reporter; actives raise or lower the signal
Outline: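 Internal marker readout, fitted in both directions against DMSO, from HepG2 cells carrying transfected cis-element reporter constructs; RT-PCR and capillary electrophoresis of reporter mRNA after 24 h exposure.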

[14] = ATG_ERE_CIS: Attagene CIS-FACTORIAL HepG2 Assay for Estrogen Response Element (ERE) (AID 2282940); settings: HepG2 ERE cis-reporter, Attagene RNA transcript; actives raise or lower the signal
Outline: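 After 24 h compound treatment, RNA from transfected HepG2 cells was reverse-transcribed, reporter cDNA PCR-amplified, FAM-labelled, HpaI-cut and resolved by capillary electrophoresis. ERE-driven cis reporter transcripts reflect endogenous factors; gain or loss scored against DMSO.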

[15] = ATG_Ets_CIS: Attagene CIS-FACTORIAL HepG2 Assay for human Erythroblast Transformation Specific (ETS) (AID 2282941); settings: HepG2 ETS cis-reporter transcription, actives raise or lower the signal
Outline: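 After transient cis-reporter transfection, HepG2 cells receive test chemical for 24 h. Reporter mRNA levels, measured by RT-PCR and capillary electrophoresis fluorescence, are analysed bidirectionally relative to the DMSO baseline.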

[16] = target: Hepatocyte nuclear factor 3-beta (Homo sapiens) (UniProt Q9Y261); assay: ATG_FoxA2_CIS: Attagene CIS-FACTORIAL HepG2 Assay for human Forkhead box A2 (FOXA2) (AID 2282942); settings: HepG2 cis-reporter transcription factor activity, 24 h; actives raise or lower the signal
Outline: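 Cells: HepG2, transient multiplex reporter transfection. Exposure 24 h. Detection: reporter-specific RT-PCR, fluorescent labelling, restriction digest, capillary electrophoresis. Analysis: bidirectional curve fit, DMSO as negative control.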

[17] = ATG_FoxO_CIS: Attagene CIS-FACTORIAL HepG2 Assay for human Forkhead box O (FoxO) (AID 2282943); settings: HepG2 Attagene cis-reporter, FoxO element, mRNA; actives raise or lower the signal
Outline: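 Endogenous transcription factor activity read from multiplexed cis-promoter reporter transcripts in transiently transfected HepG2, 24 h after dosing. Reporter RNA measured via RT-PCR plus capillary electrophoresis of FAM-labeled products; gain or loss relative to DMSO.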

[18] = ATG_GATA_CIS: Attagene CIS-FACTORIAL HepG2 Assay for human GATA Binding Protein (AID 2282944); settings: HepG2 GATA cis-element reporter, Attagene multiplex mRNA; actives raise or lower the signal
Outline: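 Reporter transcripts from a GATA cis-regulated unit, among multiplexed reporters in transfected HepG2 cells, were measured by RT-PCR with capillary electrophoresis after 24 h dosing. Induction or loss scored relative to DMSO.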

[19] = ATG_GLI_CIS: Attagene CIS-FACTORIAL HepG2 Assay for human Zinc Finger Protein GLI1 (AID 2282945); settings: HepG2, Attagene cis-factorial reporter mRNA, GLI element; actives raise or lower the signal
Outline: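 Bidirectional curve fits relative to DMSO, using reporter mRNA levels from RT-PCR plus capillary electrophoresis. Cells were HepG2 transiently carrying cis-regulated reporter constructs, harvested 24 h after dosing.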

[20] = target: Bile acid receptor (Homo sapiens) (UniProt Q96RI1); assay: ATG_IR1_CIS: Attagene CIS-FACTORIAL HepG2 Assay for human Nuclear Receptor Subfamily 1 Group H Member 4 (NR1H4), IR1 submotif (AID 2282946); settings: IR1 reporter transcription, actives raise or lower the signal
Outline: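 Cells (human HepG2) carry transiently transfected cis-promoter reporter transcription units. Compounds are incubated 24 h, total RNA is reverse-transcribed and amplified, and labelled fragments are resolved by capillary electrophoresis. Curves use DMSO as baseline.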

Measured: AC50

Chain of Retinoic acid receptor alpha (Homo sapiens) (P10276 whole entry, looked up): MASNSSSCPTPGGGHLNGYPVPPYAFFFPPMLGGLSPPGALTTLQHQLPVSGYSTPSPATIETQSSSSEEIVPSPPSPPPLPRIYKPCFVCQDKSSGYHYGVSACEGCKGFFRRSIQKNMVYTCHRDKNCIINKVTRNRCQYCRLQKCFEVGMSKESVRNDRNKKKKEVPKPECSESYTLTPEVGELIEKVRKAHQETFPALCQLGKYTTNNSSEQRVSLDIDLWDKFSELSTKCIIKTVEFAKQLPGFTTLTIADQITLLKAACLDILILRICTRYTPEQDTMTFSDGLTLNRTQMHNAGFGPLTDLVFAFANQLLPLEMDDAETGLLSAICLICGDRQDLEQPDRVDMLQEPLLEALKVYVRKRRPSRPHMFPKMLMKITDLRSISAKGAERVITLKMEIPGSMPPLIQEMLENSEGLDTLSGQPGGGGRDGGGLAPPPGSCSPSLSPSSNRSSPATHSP
Chain of Aryl hydrocarbon receptor (Homo sapiens) (P35869 whole entry, looked up): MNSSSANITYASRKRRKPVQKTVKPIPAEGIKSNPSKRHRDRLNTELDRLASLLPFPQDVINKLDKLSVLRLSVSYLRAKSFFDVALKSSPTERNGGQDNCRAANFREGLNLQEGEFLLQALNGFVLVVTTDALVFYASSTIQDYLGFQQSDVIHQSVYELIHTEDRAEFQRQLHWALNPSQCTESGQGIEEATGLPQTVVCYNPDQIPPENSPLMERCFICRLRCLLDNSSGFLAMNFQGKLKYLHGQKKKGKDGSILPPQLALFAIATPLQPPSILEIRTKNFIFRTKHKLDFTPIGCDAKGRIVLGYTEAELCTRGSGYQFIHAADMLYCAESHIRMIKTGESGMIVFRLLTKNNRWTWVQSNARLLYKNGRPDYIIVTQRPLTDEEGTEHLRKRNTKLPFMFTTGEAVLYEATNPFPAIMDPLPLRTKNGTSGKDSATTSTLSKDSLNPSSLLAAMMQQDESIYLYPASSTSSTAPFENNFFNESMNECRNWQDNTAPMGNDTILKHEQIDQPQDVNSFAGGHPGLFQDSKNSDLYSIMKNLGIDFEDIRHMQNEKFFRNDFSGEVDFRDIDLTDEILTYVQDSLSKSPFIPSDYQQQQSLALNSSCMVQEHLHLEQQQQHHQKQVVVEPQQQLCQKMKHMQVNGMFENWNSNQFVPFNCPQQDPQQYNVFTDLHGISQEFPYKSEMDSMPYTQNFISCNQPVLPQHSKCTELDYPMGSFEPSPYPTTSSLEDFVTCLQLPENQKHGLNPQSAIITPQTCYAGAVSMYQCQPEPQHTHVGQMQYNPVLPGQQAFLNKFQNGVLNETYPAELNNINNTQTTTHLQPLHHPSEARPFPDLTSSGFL
Chain of Bile acid receptor (Homo sapiens) (Q96RI1 whole entry, looked up, the tested form may be a part): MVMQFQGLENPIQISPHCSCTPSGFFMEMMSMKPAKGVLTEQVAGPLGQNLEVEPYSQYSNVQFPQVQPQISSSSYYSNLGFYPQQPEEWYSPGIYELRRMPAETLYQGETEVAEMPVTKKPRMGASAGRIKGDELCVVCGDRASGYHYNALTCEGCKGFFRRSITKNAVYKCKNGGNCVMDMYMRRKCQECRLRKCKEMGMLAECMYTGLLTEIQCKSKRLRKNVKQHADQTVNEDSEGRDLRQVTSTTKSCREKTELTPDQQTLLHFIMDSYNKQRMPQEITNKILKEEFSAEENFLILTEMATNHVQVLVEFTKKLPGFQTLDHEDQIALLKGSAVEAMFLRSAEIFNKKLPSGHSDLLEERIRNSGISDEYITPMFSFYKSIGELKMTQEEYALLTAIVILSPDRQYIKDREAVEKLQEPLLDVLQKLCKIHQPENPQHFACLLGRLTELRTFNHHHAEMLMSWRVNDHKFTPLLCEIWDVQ
Chain of Transcription factor E2F1 (Homo sapiens) (Q01094 whole entry, looked up): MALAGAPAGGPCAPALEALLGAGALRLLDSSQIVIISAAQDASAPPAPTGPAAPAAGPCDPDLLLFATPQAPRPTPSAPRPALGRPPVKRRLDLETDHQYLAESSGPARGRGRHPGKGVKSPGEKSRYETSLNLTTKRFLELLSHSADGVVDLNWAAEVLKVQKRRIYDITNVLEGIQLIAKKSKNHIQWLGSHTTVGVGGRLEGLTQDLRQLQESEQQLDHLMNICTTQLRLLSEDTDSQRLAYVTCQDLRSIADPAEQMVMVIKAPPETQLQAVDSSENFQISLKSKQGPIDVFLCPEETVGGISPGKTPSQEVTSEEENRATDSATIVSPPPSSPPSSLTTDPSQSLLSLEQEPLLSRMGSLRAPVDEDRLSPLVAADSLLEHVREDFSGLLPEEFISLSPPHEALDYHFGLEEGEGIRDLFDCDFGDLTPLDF
Chain of CCAAT/enhancer-binding protein beta (Homo sapiens) (P17676 whole entry, looked up, the tested form may be a part): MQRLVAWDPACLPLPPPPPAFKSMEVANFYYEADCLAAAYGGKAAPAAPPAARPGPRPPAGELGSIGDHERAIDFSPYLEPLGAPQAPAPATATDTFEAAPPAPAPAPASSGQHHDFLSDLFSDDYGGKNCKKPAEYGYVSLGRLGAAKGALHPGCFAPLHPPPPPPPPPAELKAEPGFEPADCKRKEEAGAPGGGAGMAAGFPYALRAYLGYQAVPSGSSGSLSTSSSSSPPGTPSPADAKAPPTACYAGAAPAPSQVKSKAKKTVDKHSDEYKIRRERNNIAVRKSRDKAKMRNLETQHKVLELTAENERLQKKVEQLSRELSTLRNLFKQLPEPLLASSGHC
Chain of Hepatocyte nuclear factor 3-beta (Homo sapiens) (Q9Y261 whole entry, looked up): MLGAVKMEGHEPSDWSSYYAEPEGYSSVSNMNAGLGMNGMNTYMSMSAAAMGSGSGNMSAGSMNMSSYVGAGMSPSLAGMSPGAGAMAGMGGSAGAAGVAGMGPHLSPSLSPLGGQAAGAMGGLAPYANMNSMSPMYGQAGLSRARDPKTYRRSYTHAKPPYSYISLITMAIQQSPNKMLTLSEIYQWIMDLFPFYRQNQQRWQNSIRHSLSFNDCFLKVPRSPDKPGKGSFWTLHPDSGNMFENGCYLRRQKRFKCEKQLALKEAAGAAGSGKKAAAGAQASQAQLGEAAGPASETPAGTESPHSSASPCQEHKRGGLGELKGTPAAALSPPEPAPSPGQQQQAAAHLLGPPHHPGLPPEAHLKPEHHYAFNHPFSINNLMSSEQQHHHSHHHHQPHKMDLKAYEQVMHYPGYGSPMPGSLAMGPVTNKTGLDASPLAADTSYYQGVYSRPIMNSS

CCOP(=S)(OCC)SCSP(=S)(OCC)OCC
active: [14] 6.47 µM
not listed: [20]
inactive: all other assays above

N#CCCO
not listed: [13]
inactive: all other assays above

O=C1C(Cl)=C(Cl)C(=O)c2ccccc21
active: [4] 1.86 µM | [14] 5.75 µM
not listed: [16] | [18] | [20]
inactive: all other assays above

Nc1ccc(N=Nc2ccc(-c3ccc(N=Nc4c(S(=O)(=O)O)cc5cc(S(=O)(=O)O)c(N=Nc6ccccc6)c(O)c5c4N)cc3)cc2)c(N)c1
active: [7] 4.8 µM | [14] 24.8 µM
not listed: [20]
inactive: all other assays above

Oc1cccc2cccnc12
inactive: [1] | [2] | [3] | [4] | [5] | [6] | [7] | [9] | [10] | [11] | [12] | [13] | [16] | [17] | [18] | [19] | [20]
active: [2] 139 µM | [4] 165 µM | [5] 24.8 µM | [10] 69.2 µM | [12] 70.1 µM

O=C1C2(Cl)C3(Cl)C4(Cl)C(Cl)(Cl)C5(Cl)C3(Cl)C1(Cl)C5(Cl)C24Cl (centres undefined)
active: [1] 17.7 µM | [2] 2.8 µM | [3] 2.8 µM and 4.23 µM | [5] 3.57 µM and 3.03 µM | [6] 18.4 µM | [9] 11.1 µM | [10] 5.67 µM and 5.25 µM | [12] 8.48 µM | [18] 14.9 µM | [19] 3.57 µM | [20] 7.38 µM
inactive: [1] | [2] | [3] | [4] | [5] | [6] | [7] | [9] | [10] | [11] | [12] | [13] | [16] | [17] | [18] | [19] | [20]
